Drawing on PubChem BioAssay, this text covers z-score and composite z-score for 13 compounds.

Active and inactive are the calls of the source. Unless noted, how the calls were made is not given here.

Experiment [1] can be described thus: HepG2 liver cancer cell viability effects, profiling panel, resazurin fluorescence, 24 h, PK04 Diversity Set (AID 1172). Further: test concentration not given here. As to conditions: higher = more signal.
A short description of experiment [2]: basal S. cerevisiae growth modulation, no modifier, primary screen, OD600, strain BY4716, 24 h, basal condition (AID 1173). As to conditions: OD600, 24 h, higher = more signal, called active from +8 up or from −8 down.
Experiment [3] in a line: MM1S myeloma cell viability, profiling panel, resazurin fluorescence, basal, 24 h, PK04 Diversity Set (AID 1174). Further: test concentration not given here. Conditions: higher = more signal, called active from +8 up or from −8 down.
Experiment [4] addresses Dihydroorotate dehydrogenase (quinone), mitochondrial (Plasmodium falciparum (isolate 3D7)) (UniProt Q08210). The experiment in a line: PfDHODH enzyme inhibitors, primary screen, biochemical, C-terminal His tag, absorbance 600 nm (AID 1175).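 Further: recombinant parasite enzyme with a five histidine tag at its C terminus; test concentration not given here.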 As to conditions: DCIP absorbance 600 nm, higher = more signal, called active from +8 up or from −8 down.
A short description of experiment [5]: P. aeruginosa biofilm formation inhibitors, primary screen, strain PAO1, LB-PBS medium, absorbance 600 nm (AID 1176). Further: test concentration not given here. As to conditions: P. aeruginosa PAO1 growth/biofilm, A600, 12 h; higher = more signal.
A short description of experiment [6]: S. cerevisiae RM11-1a growth modifiers, primary screen, strain RM11-1a, OD600, basal, 24 h (AID 1177).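 Further: cultures grown under basal conditions with no added stressor; test concentration not given here.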 Conditions: OD600, 24 h, higher = more signal, called active from +8 up or from −8 down.
Experiment [7] is described as follows: E. coli acrAB mutant growth effects, primary screen, E. coli filamentation inducers, strain DRC39, OD650, 24 h (AID 1178).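 Further: growth measured as culture turbidity by optical density at 650 nm; test concentration not given here.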 As to conditions: higher = more signal, called active from +8 up or from −8 down.
A short description of experiment [8]: E. coli acrAB mutant growth effects, primary screen, E. coli filamentation inducers, strain DRC39, OD650, 48 h (AID 1179).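 Further: screen aims at cell division blockers that make cells filament.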 Conditions: E. coli DRC39 delta-acrAB growth, higher = more signal, called active from +8 up or from −8 down.
A short description of experiment [9]: RPMI8226 myeloma cell viability, profiling panel, resazurin fluorescence, basal, 24 h, PK04 Diversity Set (AID 1180).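 Further: RPMI8826 multiple myeloma cell line at 5000 cells per well; test concentration not given here.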 As to conditions: higher = more signal. Background: The colour change of resazurin is a common sign of viable cells or microbes.
Experiment [10] addresses E3 ubiquitin-protein ligase XIAP (Homo sapiens) (UniProt P98170). Description: XIAP binders, primary screen, biophysical, small-molecule microarray, fluorescence 635 nm (AID 1181).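 Further: score merges 667 nm emission and signal to noise over triplicate slides.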 As to conditions: small-molecule microarray binding, higher = more signal.

E3 ubiquitin-protein ligase XIAP (Homo sapiens), sequence (P98170 whole entry, looked up): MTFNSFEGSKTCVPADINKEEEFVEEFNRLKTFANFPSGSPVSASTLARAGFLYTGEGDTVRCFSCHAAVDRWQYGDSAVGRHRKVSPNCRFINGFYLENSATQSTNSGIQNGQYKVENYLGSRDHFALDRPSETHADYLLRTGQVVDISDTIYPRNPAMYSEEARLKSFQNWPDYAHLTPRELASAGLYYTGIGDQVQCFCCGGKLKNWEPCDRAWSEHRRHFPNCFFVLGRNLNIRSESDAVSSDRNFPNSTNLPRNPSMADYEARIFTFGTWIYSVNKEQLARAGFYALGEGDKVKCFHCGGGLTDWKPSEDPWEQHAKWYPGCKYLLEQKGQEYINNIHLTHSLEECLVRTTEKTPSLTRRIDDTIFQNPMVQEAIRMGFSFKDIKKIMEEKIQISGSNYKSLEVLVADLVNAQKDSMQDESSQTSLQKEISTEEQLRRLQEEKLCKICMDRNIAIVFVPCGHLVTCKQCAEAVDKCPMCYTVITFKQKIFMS
Dihydroorotate dehydrogenase (quinone), mitochondrial (Plasmodium falciparum (isolate 3D7)), sequence (Q08210 whole entry, looked up): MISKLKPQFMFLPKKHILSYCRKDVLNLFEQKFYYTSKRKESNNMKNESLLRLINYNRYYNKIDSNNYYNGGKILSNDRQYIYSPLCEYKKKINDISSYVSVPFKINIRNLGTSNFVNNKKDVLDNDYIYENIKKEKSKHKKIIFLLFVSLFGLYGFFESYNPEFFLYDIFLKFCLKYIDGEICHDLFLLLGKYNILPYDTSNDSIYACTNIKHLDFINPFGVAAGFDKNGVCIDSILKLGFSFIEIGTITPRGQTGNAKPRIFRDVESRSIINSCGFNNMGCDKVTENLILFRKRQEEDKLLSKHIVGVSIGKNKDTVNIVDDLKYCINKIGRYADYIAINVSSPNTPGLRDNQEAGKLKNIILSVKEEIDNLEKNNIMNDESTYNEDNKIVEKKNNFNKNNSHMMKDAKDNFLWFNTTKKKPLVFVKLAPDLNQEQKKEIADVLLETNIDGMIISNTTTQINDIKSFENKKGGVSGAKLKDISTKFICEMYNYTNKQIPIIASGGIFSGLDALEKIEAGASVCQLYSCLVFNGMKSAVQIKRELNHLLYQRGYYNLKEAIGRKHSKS

As to `CC(=O)OC[C@H]1O[C@H](CC=NOC[C@@H](O)COCc2ccco2)C=C[C@@H]1OC(C)=O`, the z-score was -0.13 in experiment [1]; 0.0523 (inactive) in experiment [2]; 0.166 (inactive) in experiment [3]; -1.26 (inactive) in [5]; 0.178 (inactive) in experiment [6]; 0.574 (inactive) in experiment [7]. The z-score was 0.924 (inactive) in experiment [8] and 0.396 in experiment [9]. Further, the composite z-score in experiment [4] was -0.554 (inactive); in experiment [10] it was -0.306.

In the case of `CO[C@H]1COC(=O)CCC[C@H](C)[C@@H](OC)COC(=O)CC=C[C@@H]1C`, the z-score in [1] was 0.367; in experiment [2], -0.721 (inactive); in [3], -1.18 (inactive); in experiment [5], -0.339 (inactive); in [6] it was -1.02 (inactive); in experiment [7], 0.42 (inactive). The z-score in experiment [8] is 0.0526 (inactive); in experiment [9], 1.07. For the same compound, the composite z-score in experiment [4] was -1.58 (inactive); in experiment [10], 0.0029.

With `COC(=O)C(C(=O)OC)C1CCCC(=O)C1` (stereo not given), the z-score in experiment [1] was -0.598; in experiment [2], -0.272 (inactive); in experiment [3], -1.14 (inactive); in [5], -0.482 (inactive); in experiment [6], 0.386 (inactive); in [7], -1.37 (inactive). The z-score in experiment [8] was -0.561 (inactive); in experiment [9], -0.53. For the same compound, the composite z-score in experiment [4] is 0.437 (inactive); in experiment [10] it was -0.34.

Turning to `C=CC[C@@H]1C=C[C@H](ON=CC[C@@H]2C=C[C@H](OC(C)=O)[C@@H](COC(C)=O)O2)[C@@H](CO)O1`, the z-score in experiment [1] was 0.083; in experiment [2], 0.365 (inactive); in [3], -1.23 (inactive); in experiment [5], -0.242 (inactive); in experiment [6], 0.879 (inactive); in experiment [7] it was 0.879 (inactive). The z-score in [8] was 0.984 (inactive); in experiment [9], -0.687. Moreover, the composite z-score was -0.84 (inactive) in [4] and -0.158 in experiment [10].

Consider `CCN1C(=O)[C@H]2[C@H]3[C@H](O)[C@H](O)CC(=NOC(C)CN4CCCc5nc(C)c(C)cc54)[C@@H]3CC[C@H]2C1=O` (stereo not given in full), for which the z-score in [1] is -1.01; in experiment [2], -0.0189 (inactive); in experiment [3] it was -2 (inactive); in experiment [5], -0.112 (inactive); in experiment [6], 0.49 (inactive); in experiment [7], 0.836 (inactive). The results for the z-score in experiment [8] and in experiment [9] were 0.583 (inactive) and -2.01, respectively. In addition, the composite z-score in [4] was 0.988 (inactive); in [10] it was 0.109.

On to `CCN1C(=O)[C@H]2[C@H]3[C@H](O)[C@H](O)CC(=NO[C@@H]4O[C@H](CO)[C@@H](O)[C@H](O)[C@H]4O)[C@H]3CC[C@H]2C1=O`, for which the z-score in experiment [1] is -0.171; in experiment [2], -0.305 (inactive); in experiment [3], 0.298 (inactive); in experiment [5], 0.519 (inactive); in [6], -0.782 (inactive); in experiment [7] it was -0.18 (inactive). Also, the z-score in experiment [8] is -0.446 (inactive); in [9] it was 0.064. Also, the composite z-score in experiment [4] is -0.707 (inactive); in experiment [10], -0.11.

With `O=C1[C@H]2[C@H]3[C@H](O)[C@H](O)CC(=NO[C@@H]4O[C@H](CO)[C@@H](O)[C@H](O)[C@H]4O)[C@@H]3CC[C@H]2C(=O)N1C[C@@H]1CCCO1`, the z-score in [1] is -0.0979; in experiment [2], -2.29 (inactive); in experiment [3], -0.589 (inactive); in [5], -0.589 (inactive); in experiment [6], -0.633 (inactive); in experiment [7], 0.564 (inactive). The results for the z-score in experiment [8] and in [9] were 0.172 (inactive) and 0.062, respectively. Further, the composite z-score in experiment [4] is -2.39 (inactive); in [10] it was -0.152.

Turning to `COC(=O)[C@H](C)NC(=O)CCC1CC(OC(=O)NCc2cccc3ccccc23)CC2(CCCC(COC(=O)NCCc3ccccc3OC)O2)O1` (stereo not given in full), the z-score in [1] is -0.0725; in experiment [2] it was 0.526 (inactive); in experiment [3], -0.232 (inactive); in experiment [5], 0.639 (inactive); in [6], 1.61 (inactive); in experiment [7], 0.642 (inactive). The values for the z-score in experiment [8] and in experiment [9] were -0.0569 (inactive) and -0.472, respectively. The results for the composite z-score in experiment [4] and in experiment [10] were 0.325 (inactive) and 0.0932, respectively.

Take `COc1ccc(COC(=O)NN=C2C[C@@H](O)[C@@H](O)[C@@H]3[C@@H]4C(=O)N(C[C@@H]5CCCO5)C(=O)[C@@H]4CC[C@@H]23)cc1`: the z-score in experiment [1] is -0.407; in experiment [2] it was 0.443 (inactive); in experiment [3] it was 0.075 (inactive); in [5], 0.328 (inactive); in experiment [6], 0.513 (inactive); in [7], 1.02 (inactive). The z-score in experiment [8] is 1.11 (inactive); in experiment [9], 0.115. Besides, the composite z-score in experiment [4] was -0.367 (inactive); in experiment [10], -0.0559.

Take `CCOC(=O)[C@H](Cc1ccccc1)NC(=O)CCC1CC(OC(=O)NCc2cccc3ccccc23)CC2(CCCC(COC(=O)NCCOc3ccccc3)O2)O1` (stereo not given in full): the z-score in experiment [1] was -0.208; in experiment [2], -1.13 (inactive); in experiment [3] it was 1.41 (inactive); in [5] it was -0.0448 (inactive); in experiment [6], -1.17 (inactive); in [7] it was 0.19 (inactive). Moreover, the figures for the z-score in experiment [8] and in [9] were -1.67 (inactive) and 1.02, respectively. Besides, the composite z-score was -0.533 (inactive) in experiment [4] and -0.102 in [10].

As to `CCOC(=O)[C@H](CC(C)C)NC(=O)CCC1CC(OC(=O)NCc2ccc3c(c2)OCO3)CC2(CCCC(COC(=O)NCCOc3ccccc3)O2)O1` (stereo not given in full), the z-score in [1] is -0.167; in experiment [2], 0.592 (inactive); in experiment [3], 0.691 (inactive); in experiment [5], -0.564 (inactive); in experiment [6], 1.21 (inactive); in experiment [7] it was -0.0466 (inactive). Further, the z-score was -0.875 (inactive) in experiment [8] and 0.632 in [9]. The composite z-score in experiment [4] is 0.0657 (inactive); in experiment [10], 0.154.

On to `O=C1CCCC=C1C(O)COCc1ccccc1` (stereo not given), for which the z-score was -0.178 in experiment [1]; -0.971 (inactive) in experiment [2]; -0.155 (inactive) in experiment [3]; 0.402 (inactive) in experiment [5]; 0.902 (inactive) in experiment [6]; -0.227 (inactive) in [7]. Besides, the z-score in [8] was -0.477 (inactive); in experiment [9], 0.13. Besides, the composite z-score in experiment [4] was 0.438 (inactive); in experiment [10] it was -0.02.

`O=C1C=C[C@@H](O)[C@@H]2[C@@H]3C(=O)N(c4cccc(Oc5ccccc5)c4)C(=O)[C@@H]3CC[C@@H]12`: the z-score in [1] was -0.553; in [2] it was -1.82 (inactive); in experiment [3] it was -0.136 (inactive); in experiment [5], 0.188 (inactive); in experiment [6] it was -0.518 (inactive); in experiment [7], 0.318 (inactive). Moreover, the z-score in experiment [8] was -1.71 (inactive); in experiment [9], 0.088. The composite z-score in experiment [4] was -2.96 (inactive); in experiment [10], 0.242.
